Source: PubChem BioAssay
Shown are actives, neighbours in structure and some others; about 2.3% of the full set was active somewhere.
FBPA coupling cs – counter-screen for Giardia aldolase inhibitors: coupling enzyme system; coupling enzyme system counterscreen, AmpLite Red fluorescence; activity change, negative = inhibition, % at 58.2 µM, hits read low; 290,000 tested, 0.67% active; in the data active = activity change below about -30%
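Activity here indicates interference with the coupling reaction, not aldolase inhibition. Compounds at 57.5 uM final met coupling enzymes for 10 min at RT; substrate and AmpLite Red detection followed, with a 525/598 nm fluorescence read after 20 min.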
Tau fluor counter – counter-screen for tau fibril formation inhibitors; tau K18 P301L Alexa594 fluorescence, heparin fibrillization; Potency, µM (top dose mostly 57.7 µM), for the others: at the highest dose activity change, negative = decrease; 280,000 tested, 0.93% active; also: potency is read from the fitted curve at half-maximal effect; nearly all actives have a fitted effect of over 55% in size
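Human tau K18 P301L (15 uM unlabeled, 0.24 uM Alexa 594-labeled) in 100 mM sodium acetate pH 7 with 20 uM heparin, 6 hr at 37 C. ThT 30 uM added, 1 hr ambient; Alexa 594 FP and total fluorescence read at 555/632 nm.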
USP1-UAF1 inh – inhibitors of human USP1/UAF1 deubiquitinase | Potency, µM (doses to about 57.1 µM), for the others: at the highest dose activity change, negative = inhibition, hits mostly inhibitors | 390,000 tested, 0.23% active | O94782 | recombinant USP1/UAF1, Ub-Rhodamine cleavage fluorescence | AID 743255; also: potency is read from the fitted curve at half-maximal effect; nearly all actives have a fitted effect of over 60% in size
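In this screen, compounds sit with the deubiquitinase complex (1nM) for 15 min at room temperature before Ub-Rho is added at 150nM final. Fluorescence rise is then followed for 6 reads every 60 seconds.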
Tau fibril ThT – blocks human tau fibril formation measured by thioflavin T. P10636. recombinant tau K18 P301L, heparin-induced fibrillization, ThT fluorescence. Potency, µM (series often up to 57.4 µM), inactives show top-dose activity, negative = inhibition, most hits filed as inhibitors. 270,000 tested, 2.1% active. AID 1460; also: potency is read from the fitted curve at half-maximal effect; nearly all actives have a fitted effect of over 55% in size
Target sequence (P10636 561-689 P618L limits assumed): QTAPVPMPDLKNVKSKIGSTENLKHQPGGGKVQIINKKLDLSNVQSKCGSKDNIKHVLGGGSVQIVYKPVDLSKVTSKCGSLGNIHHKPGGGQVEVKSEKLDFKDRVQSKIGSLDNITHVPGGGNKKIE
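Fibril formation assay: tau K18 P301L at 15 uM with trace Alexa 594 label, heparin inducer 20 uM, pH 7 sodium acetate buffer, 37 C for 6 hr; endpoint ThT signal.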
Tau fibril FP – tau fibrillization inhibition (FP); K18 P301L tau heparin fibrillization, Alexa594 FP, 6 h; P10636; 280,000 tested, 0.39% active; Potency, µM (titrated, usually from 57.7 µM), without a hit: top-dose activity, negative = inhibition, actives largely listed as inhibitors; also: potency is read from the fitted curve at half-maximal effect; nearly all actives have a fitted effect of over 55% in size
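Human K18 P301L fragment (15 uM unlabeled plus 0.24 uM Alexa 594-labeled) in 100 mM sodium acetate pH 7 with compound, aggregation induced by 20 uM heparin for 6 hr at 37 C. ThT (30 uM) added for 1 hr, then Alexa 594 FP read.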
The depositor's hits bear a star; [ ] = remark or other dose. Unless noted, calls follow the shape of the dose curve; as a rule, active = well fitted curve in the direction sought with a large enough effect; inconclusive = small, poorly fitted or top-dose-only effect, or another doubt; inactive = no such curve, though single readings can be large; an effect the other way counts as inactive or inconclusive. % is scaled to controls: 0 for no effect and ±100 for the full control effect.

What do the screens show for `C/C(=N\Nc1cccc([N+](=O)[O-])c1)c1ccccc1O`?
FBPA coupling cs: -8; Tau fluor counter: 5µM*[quencher]; USP1-UAF1 inh: -20%; Tau fibril ThT: inconclusive; Tau fibril FP: inconclusive

Results for CS(=O)(=O)c1ccc(S(=O)CC(=O)Oc2ccc(Cl)cc2)c([N+](=O)[O-])c1 (stereo not drawn) ?
FBPA coupling cs: -27; Tau fluor counter: -25%; USP1-UAF1 inh: -21%; Tau fibril ThT: 3.5µM*; Tau fibril FP: inconclusive

What do the screens show for `COc1ccc(N2CCN(C(=O)c3ccc4c(c3)N(Cc3ccc(F)cc3)C(=O)c3ccccc3S4=O)CC2)cc1` (stereo not drawn)?
Tau fluor counter: -22%; USP1-UAF1 inh: -26%; Tau fibril ThT: -6%; Tau fibril FP: 6%

What do the screens show for `CN1CCN(C2=C(Cl)C(=O)c3ccccc3C2=O)CC1`?
USP1-UAF1 inh: 3.5µM*

What do the screens show for `CCN1C(=O)[C@H]2[C@H]3CN=C(SCc4ccccc4)N3[C@@](CC)(C(=O)OC)[C@H]2C1=O`?
USP1-UAF1 inh: -9%

What do the screens show for `CCCSCCCNC(=O)c1cc2n(n1)CCCN(Cc1ccc(C)cc1)C2=O`?
Tau fluor counter: 6%; USP1-UAF1 inh: -5%; Tau fibril ThT: 4%; Tau fibril FP: 1%

How did Cc1cc(F)ccc1S(=O)(=O)Nc1ccccc1C(=O)Nc1ccccc1-c1nc2ccccc2[nH]1 do in these assays?
FBPA coupling cs: -2; Tau fluor counter: inconclusive; USP1-UAF1 inh: -8%; Tau fibril ThT: 8%; Tau fibril FP: 13µM*

How did CC1CCN(S(=O)(=O)c2ccc3nc(Nc4cccc(F)c4)ccc3c2)CC1 do in these assays?
Tau fluor counter: inconclusive; USP1-UAF1 inh: -9%; Tau fibril ThT: 21%; Tau fibril FP: 13µM*

Results for CC(C)(Oc1ccc(Br)cc1)C(=O)Nc1cc(-c2nc3ccccc3[nH]2)ccc1Cl ?
Tau fluor counter: inconclusive; USP1-UAF1 inh: -24%; Tau fibril ThT: -1%; Tau fibril FP: 16µM*

How did O=C(Nc1nnc(S(=O)(=O)Nc2ccccc2)s1)c1ccccc1Cl do in these assays?
FBPA coupling cs: 11; Tau fluor counter: -20%; USP1-UAF1 inh: -30%; Tau fibril ThT: inconclusive; Tau fibril FP: -2%

Results for Oc1ccc(NC(=S)N=Nc2c(O)[nH]c3ccccc23)cc1 ?
FBPA coupling cs: 2; Tau fluor counter: inconclusive; USP1-UAF1 inh: -8%; Tau fibril ThT: 14µM*; Tau fibril FP: 4%

What do the screens show for `CC(C)c1ccc(/C=C(\c2nc3ccccc3[nH]2)S(=O)(=O)c2ccccc2)cc1`?
FBPA coupling cs: 0; Tau fluor counter: 0%; USP1-UAF1 inh: -13%; Tau fibril ThT: 3%; Tau fibril FP: 1%

How did O=C(c1csnn1)N1CCC2(CCCN(c3ncccn3)C2)CC1 do in these assays?
FBPA coupling cs: 2

Results for COc1cccc(C(=O)Nc2c(C(=O)N3CCN(c4ccc(F)cc4)CC3)oc3ccccc23)c1 ?
Tau fluor counter: inconclusive; USP1-UAF1 inh: -10%; Tau fibril ThT: inconclusive; Tau fibril FP: -6%

What do the screens show for `Cc1ccc(C(=O)c2ccc(C)cc2)cc1`?
FBPA coupling cs: 0; Tau fluor counter: 2%; USP1-UAF1 inh: -14%; Tau fibril ThT: 3%; Tau fibril FP: -2%

How did Cc1cc(O)c(C=O)c2c1C(=O)Oc1c(C)c(O)c3c(c1O2)C(O)OC3=O (stereo not drawn) do in these assays?
FBPA coupling cs: 6; Tau fluor counter: inconclusive; Tau fibril ThT: 7.9µM*; Tau fibril FP: inconclusive

How did C/C(Cn1cnc([N+](=O)[O-])n1)=N\NC(=O)c1ccncc1 do in these assays?
FBPA coupling cs: -4; Tau fluor counter: 2%; USP1-UAF1 inh: -13%; Tau fibril ThT: -4%; Tau fibril FP: -1%

What do the screens show for `O=C(Cc1cccs1)N/N=C/C=C/c1ccco1`?
FBPA coupling cs: -9; Tau fluor counter: inconclusive; USP1-UAF1 inh: 0%; Tau fibril ThT: 25µM*; Tau fibril FP: inconclusive

What do the screens show for `Cc1cccc(NC(=S)NNC(=O)c2cccc([N+](=O)[O-])c2)c1`?
FBPA coupling cs: 3; Tau fluor counter: -23%; USP1-UAF1 inh: -1%; Tau fibril ThT: inconclusive; Tau fibril FP: 10%

How did Cc1cc2ccccn2c1C(=O)c1ccc(N/N=C/c2ccc(C(=O)O)cc2)c([N+](=O)[O-])c1 do in these assays?
FBPA coupling cs: 6; Tau fluor counter: -28%; USP1-UAF1 inh: 2%; Tau fibril ThT: 3.2µM*; Tau fibril FP: -6%

Results for COc1ccc(OC)c2[nH]c(=O)c(CCNS(=O)(=O)c3ccc(Cl)cc3)cc12 ?
FBPA coupling cs: -33*; Tau fluor counter: -1%; USP1-UAF1 inh: -3%; Tau fibril ThT: 2%; Tau fibril FP: 4%

How did CCN(CC)CCn1c2c(c(SCC(=O)Nc3cc(C)on3)nc1=O)CCCC2 do in these assays?
USP1-UAF1 inh: -3%

How did CCn1c(CNC(=O)c2ccc(Cl)cc2)nnc1SCC(=O)NC1=NCCS1 do in these assays?
FBPA coupling cs: -3; USP1-UAF1 inh: -2%

How did CCn1nc(C)c2c(-c3ccccc3)cc(=O)n(C(C)C(=O)NCc3ccc(C)cc3)c21 (stereo not drawn) do in these assays?
Tau fluor counter: -3%; USP1-UAF1 inh: 1%; Tau fibril ThT: inconclusive; Tau fibril FP: 4%

Results for Cc1cc(OC(C)C(=O)NCc2cccnc2)c2c(C)cc(=O)oc2c1 (stereo not drawn) ?
FBPA coupling cs: 3; USP1-UAF1 inh: -15%

Results for O=C1/C(=C/c2cccs2)SC(=S)N1NS(=O)(=O)c1ccccc1 ?
FBPA coupling cs: 11; Tau fluor counter: -21%; USP1-UAF1 inh: -10%; Tau fibril ThT: 18µM*; Tau fibril FP: -10%

How did Cc1ccc(C)c(CSc2nnc3[nH]c(=O)cc(C)n23)c1 do in these assays?
Tau fluor counter: 2%; USP1-UAF1 inh: 3%; Tau fibril ThT: -6%; Tau fibril FP: 1%

Results for CSc1nc2cc(Oc3cccc(Cl)c3Cl)c(Cl)cc2[nH]1 ?
FBPA coupling cs: 1; Tau fluor counter: inconclusive; USP1-UAF1 inh: -18%; Tau fibril ThT: inconclusive; Tau fibril FP: 13µM*

How did COc1cccc(CC(=O)Nc2ccc3nc(N4CCC(C)CC4)cc(C)c3c2)c1 do in these assays?
Tau fluor counter: 14µM*[quencher]; USP1-UAF1 inh: inconclusive; Tau fibril ThT: inconclusive; Tau fibril FP: inconclusive

How did COc1cc(NC(=O)c2ccc(-c3nc(COc4ccccc4)c(C)o3)cc2)cc(OC)c1 do in these assays?
Tau fluor counter: inconclusive; USP1-UAF1 inh: inconclusive; Tau fibril ThT: -12%; Tau fibril FP: inconclusive

Results for CC(=O)c1cccc(NC(=O)C(C)OC(=O)C2CCC2)c1 (stereo not drawn) ?
USP1-UAF1 inh: -9%

How did c1cncc(CNc2nc(-c3ccoc3)nc3ccccc23)c1 do in these assays?
FBPA coupling cs: -1; Tau fluor counter: inconclusive; Tau fibril ThT: 28µM*; Tau fibril FP: inconclusive

Results for CC(CC(=O)c1cccs1)CC(=O)c1cccs1 ?
FBPA coupling cs: -2; Tau fluor counter: -10%; USP1-UAF1 inh: -11%; Tau fibril ThT: 1%; Tau fibril FP: -9%

Results for O=C(CCN1C(=O)/C(=C/C=C/c2ccccc2)SC1=S)Nc1nc2ccccc2s1 ?
FBPA coupling cs: -2; Tau fluor counter: -22%; USP1-UAF1 inh: -15%; Tau fibril ThT: 3.5µM*; Tau fibril FP: 5%
